These results are taken from PubChem BioAssay AID602295 (Broad Institute, 2012).

Each structure is given as a SMILES string. Active and inactive are the calls of the source.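 Rule for the calls: active = every separate test run called active, meaning the signal drops and a potency is fitted within twice the top valid dose; inconclusive = runs disagree, poor fit, or flat partial inhibition; inactive = all runs inactive, flat, opposite direction or too weak.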

The target of this experiment is Mitogen-activated protein kinase 3 (Homo sapiens) (UniProt P27361). Description: inhibition of MAPK3 kinase activity – biochemical, ADP-Glo luminescence, cherry pick, set 2, selectivity assay for Dyrk1A inhibitor NFAT project, dose response (AID 602295). In general terms: In ADP-Glo the light output rises with the ADP produced.
Chain of Mitogen-activated protein kinase 3 (Homo sapiens) (P27361 whole entry, looked up): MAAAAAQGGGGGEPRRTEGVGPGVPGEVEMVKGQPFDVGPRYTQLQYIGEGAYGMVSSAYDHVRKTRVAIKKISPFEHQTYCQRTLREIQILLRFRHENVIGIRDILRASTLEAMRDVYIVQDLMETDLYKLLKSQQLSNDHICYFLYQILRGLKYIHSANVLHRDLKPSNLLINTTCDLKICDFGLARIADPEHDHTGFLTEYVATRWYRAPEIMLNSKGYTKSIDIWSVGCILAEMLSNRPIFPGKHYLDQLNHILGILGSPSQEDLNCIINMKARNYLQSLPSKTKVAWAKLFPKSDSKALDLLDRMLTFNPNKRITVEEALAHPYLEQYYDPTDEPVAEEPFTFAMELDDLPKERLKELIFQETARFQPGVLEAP

Consider `Cc1noc(NS(=O)(=O)c2ccc(NC(=O)c3oc4ccc(F)cc4c3C)cc2)c1C`, for which the molecule was classed as inactive.

`Cc1c(-c2ccnc(NCc3cccnc3)n2)sc(=O)n1C`: the outcome was inactive.

As for `Clc1ccc(CNc2nccc(-c3ccc4c(c3)OCO4)n2)cc1Cl`, the outcome was inactive.

As for `COc1cc(C(=O)Nc2cccc(-c3nncn3C)c2)cc(OC)c1OC`, the outcome was inactive.

On to `CCN1CCN(Cc2ccc(NC(=O)c3ccc(C)c(NC(=O)N4CCNC4=O)c3)cc2C(F)(F)F)CC1`, for which the molecule was called inactive.

Regarding `CC(=O)Nc1ccc(SCc2ncc(-c3ccccc3)o2)cc1`, the call was inactive.

Take `Clc1cc(Cl)cc(CNc2cc(-c3ccc4c(c3)OCO4)ncn2)c1`: the result was inactive.

As to `Cc1noc(CN(C)c2ncnc3ccc(-c4ccc5c(c4)OCO5)cc23)n1`, the molecule was classed as inactive.

Turning to `CC(=O)Nc1cccc(NC(=O)c2cc3ccccc3o2)c1`, the result was inactive.

Turning to `Cc1noc(NS(=O)(=O)c2ccc(NC(=O)c3oc4ccc(Cl)cc4c3C)cc2)c1C`, the molecule was called inactive.

Take `Cc1ccnc(NC(=O)c2cccc(S(=O)(=O)N3CCN(c4ccccc4)CC3)c2)c1`: the result was inactive.

Turning to `c1cncc(CNc2cc(-c3ccc4c(c3)OCO4)ncn2)c1`, the call was inactive.

Take `O=C(COc1ccccc1)Nc1cccc(-c2cn3cccnc3n2)c1`: the result was inactive.

Turning to `Clc1ccc(Nc2nccc(-c3ccc4c(c3)OCO4)n2)cc1`, the result was inactive.

As for `Cc1ccc(CNc2ncnc3ccc(-c4ccoc4C)cc23)o1`, the result was inactive.

Turning to `CN(C)c1ccc(-c2nccc(NCc3cccs3)n2)cc1`, the molecule was called inactive.

`COc1cccc(NC(=O)c2sc(NC(=O)c3ccncc3)nc2C)c1`: the result was inactive.

`Cc1ccsc1CNc1ncnc2ccc(-c3ccc4c(c3)OCO4)cc12`: the molecule was classed as inactive.

As for `c1coc(CCNc2ncnc3ccc(-c4ccc5c(c4)OCO5)cc23)c1`, the molecule was called inactive.

Turning to `COc1cccc(-c2sc3ccccc3c2-c2ccc(OCCN3CCCC3)cc2)c1`, the call was inactive.

As for `CN(C)S(=O)(=O)c1ccc(NC(=O)c2cc3ccccc3o2)cc1`, the call was inactive.

Turning to `O=c1cc(-c2ccccc2Cl)oc2c(NS(=O)(=O)c3ccccc3C(F)(F)F)ccc(O)c12`, the result was inactive.

As to `COc1cccc(Nc2nc(-c3ccc(O)cc3)cs2)c1`, the result was inactive.

Consider `COc1ccc(C(=O)c2sc(Nc3ccccc3F)nc2N)cc1`, for which the molecule was called inactive.

`Cc1ccsc1CN(C)c1ncnc2ccc(-c3ccoc3)cc12`: the molecule was classed as inactive.

`CC1Cc2ccccc2N1c1ncnc2nc[nH]c12` (stereo not drawn): the molecule was called inactive.

For `COc1ccc2c(c1)CCc1c-2n[nH]c1C(=O)O`, the outcome was inactive.

In the case of `c1csc(CCNc2ncnc3ccc(-c4ccc5c(c4)OCO5)cc23)c1`, the result was inactive.

Regarding `O=C(NCc1ccco1)c1sc2ccccc2c1Cl`, the call was inactive.

For the molecule `Cc1nc(CNc2ncnc3ccc(-c4ccc5c(c4)OCO5)cc23)cs1`, the outcome was inactive.

Consider `CCCNc1ncnc2ccc(-c3ccc4c(c3)OCO4)cc12`, for which the result was inactive.

Regarding `COc1ccc(-c2[nH]ncc2-c2ccc3c(c2)OCCO3)c(O)c1`, the call was inactive.

With `CSCC(=O)Nc1nc(-c2ccc3c(c2)OCCO3)cs1`, the result was inactive.
